Source: PubChem
RORgamma inh: inhibitors of mouse ROR gamma transcriptional activity; AID 2551; P51450; 310,000 tested, 5.4% active; Potency, µM (doses to about 53.6 µM), without a hit: at the highest dose activity change, negative = inhibition, hits mostly inhibitors; Drosophila S2 Gal4-RORgamma UAS-luciferase reporter, 20 h; note: potency is the fitted concentration of half-maximal effect; nearly all actives have a fitted effect of over 60% in size
Target sequence (P51450 whole entry, looked up, the tested form may be a part): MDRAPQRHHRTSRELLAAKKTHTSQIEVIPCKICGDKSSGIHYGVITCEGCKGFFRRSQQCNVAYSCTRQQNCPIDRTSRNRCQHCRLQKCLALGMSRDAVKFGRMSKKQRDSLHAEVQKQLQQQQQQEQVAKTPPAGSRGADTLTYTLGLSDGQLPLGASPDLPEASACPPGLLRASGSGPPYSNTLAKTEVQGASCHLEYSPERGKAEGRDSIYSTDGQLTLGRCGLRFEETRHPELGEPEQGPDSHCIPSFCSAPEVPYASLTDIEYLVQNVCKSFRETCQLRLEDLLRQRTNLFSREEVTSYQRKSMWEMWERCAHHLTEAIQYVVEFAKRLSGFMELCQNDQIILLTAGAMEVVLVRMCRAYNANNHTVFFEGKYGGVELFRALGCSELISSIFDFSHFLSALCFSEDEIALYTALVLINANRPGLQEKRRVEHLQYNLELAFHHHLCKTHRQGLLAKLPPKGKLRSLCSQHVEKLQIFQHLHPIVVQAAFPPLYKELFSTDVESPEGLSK
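Luminescence from a UAS-regulated Photinus luciferase reporter in stably transfected Drosophila Schneider cells is measured; decreased signal marks ROR gamma inhibition. Fusion expression is induced by 700 uM copper sulfate for 20 hr.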
TDP1 cell noCPT: qHTS for Inhibitors of human tyrosyl-DNA phosphodiesterase 1 (TDP1): qHTS in cells in absence of CPT | 420,000 tested, 15% active | AID 686978, 2013 | DT40 Tdp1-/- hTDP1 cells, no CPT, ATP luminescence, 48 h | Potency, µM (highest dose often 46.2 µM), without a hit: top-dose activity change, negative = growth inhibition, actives largely listed as inhibitors; note: potency is the fitted concentration of half-maximal effect; nearly all actives have a fitted effect of over 55% in size
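Camptothecin absent (DMSO only). Human TDP1-complemented DT40 knockout cells, 400 cells/well, 37 °C for minimum 48 hr; ATP measured via CellTiter-Glo, 30 min dark incubation, luminescence.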
LDHA inh: blocks human lactate dehydrogenase A | 480,000 tested, 0.15% active | activity change, % (values are at about 110 or 230 µM) | AID 1347041 | purified LDHA, NADH/diaphorase-resazurin fluorescence; active compounds read low | P00338; in the data active = activity change below about -30%; inconclusive = mostly about -25% to -30%;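 note: plate controls were DMSO wells for no effect and wells without enzyme for full effect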
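Resorufin fluorescence (ex540/em590), read at 0 and 20 min after diaphorase/resazurin addition, reports the NADH left after a 5 min room-temperature reaction of 2 nM human LDH5 with 0.06 mM NADH and 0.2 mM pyruvate.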
VP16 counter: Gal4-VP16 reporter inhibition counter-screen; Drosophila S2 Gal4-VP16 UAS-luciferase, luminescence, 20 h; Potency, µM (series often up to 53.6 µM), for inactives: at the highest dose activity, negative = inhibition, actives largely listed as inhibitors; 310,000 tested, 3.5% active; AID 2546;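 note: Gal4-VP16 expression switched on by copper sulfate through the metallothionein promoter; potency is the fitted concentration of half-maximal effect; nearly all actives have a fitted effect of over 50% in size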
DT40 TDP1 CPT: DT40-hTDP1 cell growth loss with CPT. chicken DT40 Tdp1-/-;hTDP1 cells + 20 nM CPT, ATP luminescence, 48 h. 420,000 tested, 12% active. Potency, µM (doses to about 46.2 µM), for inactives: at the top dose activity change, negative = growth inhibition, most hits filed as inhibitors; note: potency is the fitted concentration of half-maximal effect; nearly all actives have a fitted effect of over 55% in size
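Chicken DT40 Tdp1-/- cells complemented with human TDP1, 400 cells/well, exposed to compounds plus 20 nM camptothecin for at least 48 h at 37 C; viability read as ATP content by CellTiter-Glo luminescence.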
IL1B secr inh: inflammasome signaling inhibition, IL-1 beta readout. 360,000 tested, 4.7% active. THP-1 LPS/ATP IL-1B secretion, AlphaLISA, 16 h; active compounds read low. activity change, % at 57.5 µM; in the data active = activity change below about -50%; inconclusive = mostly about -30% to -49%
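Secreted IL-1B measured by AlphaLISA bead assay after 16 h compound exposure of THP-1 cells; compounds (final up to 57.5 uM) added 1 h before LPS (250 ng/mL) and ATP (1.25 mM) stimulation; lower signal means less secretion.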
Numbers without * were called inactive. Shown are actives, neighbours in structure and some others; about 18% of the full set was active somewhere. Unless noted, calls come from the whole dose curve; as a rule, active = well fitted curve in the direction sought with a large enough effect; inconclusive = small, poorly fitted or top-dose-only effect, or another doubt; inactive = no such curve, though single readings can be large; an effect the other way counts as inactive or inconclusive. Unless noted, % is set by controls: 0 for no effect and ±100 for the full control effect.

Screening CCC(CC)Nc1ccc(C(CC(N)=O)NC(=O)c2ccccc2)cc1[N+](=O)[O-] (stereo unspecified) returned RORgamma inh 19%, TDP1 cell noCPT 15µM*, LDHA inh -1, VP16 counter -10%, DT40 TDP1 CPT 16µM* and IL1B secr inh -2.
CCCCc1c(C)c2ccc(OC)c(/C(C)=N\O)c2oc1=O was read as RORgamma inh 17%, TDP1 cell noCPT 18µM*, LDHA inh -5, VP16 counter -3%, DT40 TDP1 CPT inconclusive and IL1B secr inh inconclusive.
N#CCCC(C#N)Cn1nc(-c2ccc(F)cc2)c2ccccc2c1=O (stereo unspecified) was read as LDHA inh 2.
For O=C(/C=C/c1ccccc1)c1ccc2ccccc2c1 the results were TDP1 cell noCPT 16µM*, LDHA inh -9, DT40 TDP1 CPT inconclusive and IL1B secr inh inconclusive.
For Cc1ccc(NC(=O)CSc2nc3ccc(NC(=O)COc4ccc(C)cc4)cc3s2)cc1 the results were TDP1 cell noCPT 18µM*, LDHA inh -2 and DT40 TDP1 CPT 10µM*.
`c1ccc(-c2ccc(C3=Nn4c(nnc4-c4cc(-c5ccccc5)n[nH]4)SC3)cc2)cc1` gave RORgamma inh inconclusive, TDP1 cell noCPT inconclusive, LDHA inh 1, VP16 counter -11%, DT40 TDP1 CPT inconclusive and IL1B secr inh 62.
For Cc1ccc(-n2c(C)c(C)c3c2ncn2nc(-c4ccncc4)nc32)cc1 the results were LDHA inh 1.
For CC(=O)c1cccc(NC(=O)Nc2sc3nc4n(c(=O)c3c2C)CCC(C)CC4)c1 (stereo unspecified) the results were TDP1 cell noCPT 8.2µM*, LDHA inh -12 and DT40 TDP1 CPT inconclusive.
For Cc1ccc(S(=O)(=O)N2CCC(=O)N(CCOCc3ccccc3)CC2)cc1 the results were RORgamma inh 28%, TDP1 cell noCPT inconclusive, LDHA inh -2, VP16 counter -28%, DT40 TDP1 CPT inconclusive and IL1B secr inh -6.
Cc1ccc2oc(=O)cc(CN(Cc3ccccc3)Cc3ccco3)c2c1 was read as LDHA inh 2.
Screening N/N=C(\Cc1cscn1)c1ccc(O)cc1O returned RORgamma inh 11%, TDP1 cell noCPT inconclusive, LDHA inh 5, VP16 counter -9%, DT40 TDP1 CPT -8% and IL1B secr inh 5.
For COc1ccccc1C1=NN(C2=NN=C(N)Cc3ncnn32)C(O)(C(F)(F)F)C1 (stereo unspecified) the results were RORgamma inh inconclusive, TDP1 cell noCPT -1%, LDHA inh 10, VP16 counter -7%, DT40 TDP1 CPT -3% and IL1B secr inh inconclusive.
Screening CN(CC(=O)Nc1ccccc1Br)C(=O)CCc1nc2ccccc2c(=O)[nH]1 returned TDP1 cell noCPT inconclusive, LDHA inh 0, DT40 TDP1 CPT inconclusive and IL1B secr inh 20.
`O=C(CSc1ccc(Cl)cc1)NC(=O)NCc1ccco1` gave RORgamma inh inconclusive, TDP1 cell noCPT inconclusive, LDHA inh 0, VP16 counter 1%, DT40 TDP1 CPT 16µM* and IL1B secr inh -83*.
Cc1cccc(C(=O)N/N=C2\CS(=O)(=O)N(C)c3ccsc32)c1 was read as RORgamma inh inconclusive, TDP1 cell noCPT 13µM*, LDHA inh -2, VP16 counter -26%, DT40 TDP1 CPT 21µM* and IL1B secr inh 22.
O=[N+]([O-])c1cccnc1N1CCC(c2cc(-c3ccc(Cl)cc3Cl)n[nH]2)CC1 was read as RORgamma inh 13%, TDP1 cell noCPT 21µM*, LDHA inh 2, VP16 counter inconclusive, DT40 TDP1 CPT 18µM* and IL1B secr inh 0.
Screening Cc1ccc(C(=O)c2ccccc2C(=O)OCCCc2ccccc2)cc1C returned LDHA inh 0.
For COc1ncccc1CNC(=O)c1ccc2c(c1)CCC(=O)N2 the results were LDHA inh -2.
`CC(C)(Oc1ccc(Cl)cc1)C(=O)N1CCN(c2ncccn2)CC1` gave LDHA inh -12.
`CCSc1ccc(C(=O)Nc2cccc(C)n2)cc1[N+](=O)[O-]` gave RORgamma inh 1%, TDP1 cell noCPT inconclusive, LDHA inh -1, VP16 counter -12%, DT40 TDP1 CPT -12% and IL1B secr inh 3.
CCC1CCCCN1C(=O)CSc1nc2cc(S(=O)(=O)Nc3ccc(OC)cc3)ccc2o1 (stereo unspecified) was read as LDHA inh 9.
For CC(=O)/C(C#N)=C1\NC(=O)C(Cc2ccccc2Cl)S1 (stereo unspecified) the results were RORgamma inh 9%, TDP1 cell noCPT inconclusive, LDHA inh -2, VP16 counter -1%, DT40 TDP1 CPT inconclusive and IL1B secr inh 15.
Screening Cc1ccc(S(=O)(=O)Nc2ccccc2-c2ccccc2)cc1 returned RORgamma inh -30%, TDP1 cell noCPT 2.6µM*, LDHA inh -6, VP16 counter -2%, DT40 TDP1 CPT 2.6µM* and IL1B secr inh 31.
`COc1ccc(OC)c(/C=N/n2c(COc3ccccc3)n[nH]c2=S)c1` gave RORgamma inh inconclusive, TDP1 cell noCPT 12%, LDHA inh -9, VP16 counter -16%, DT40 TDP1 CPT -1% and IL1B secr inh 57.
CC(Sc1nc2ccc(C(=O)c3ccccc3)cc2[nH]1)C(=O)O (stereo unspecified) was read as RORgamma inh 21%, TDP1 cell noCPT 0%, LDHA inh -3, VP16 counter 1%, DT40 TDP1 CPT 5% and IL1B secr inh 4.
Cn1cc(-c2cc3n(n2)CCC(=O)N3CCCC(=O)Nc2ccccc2F)c2ccccc21 was read as TDP1 cell noCPT 23µM*, LDHA inh -2 and DT40 TDP1 CPT inconclusive.
COc1ccc(-c2nnc(SCC(=O)Nc3cc(OC)cc(OC)c3)[nH]c2=O)cc1 was read as LDHA inh 6.
`COC(=O)C1=C(C)N(Cc2ccccc2)C(=O)N[C@H]1c1ccc(Br)cc1` gave RORgamma inh 17%, TDP1 cell noCPT 7%, LDHA inh 1, VP16 counter 8%, DT40 TDP1 CPT 2% and IL1B secr inh -54*.
For COc1cc(NC(=O)Nc2cc3c(cc2N2CCCC2)n(C)c(=O)n3C)cc(OC)c1 the results were LDHA inh -5.
